Pol kappa inh – DNA polymerase kappa (human) inhibition; Potency, µM (series often up to 107 µM), for inactives: at the highest dose activity, negative = inhibition, actives largely listed as inhibitors; AID 588579; actives 0.53% (n = 400,000); purified Pol kappa, fluorescent DNA synthesis assay, 10 min; Q9UBT6; note: % is set by controls: 0 for no effect and ±100 for the full control effect
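50 nM final substrate added after 15 min RT preincubation of 10 nM Pol kappa with compound; fluorescence read at 0 and 10 min.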
FEN1 inhibitor – inhibitors of human flap endonuclease 1 | P39748 | Recombinant FEN1 flap cleavage, fluorescence, 15 min | Potency, µM (top dose mostly 114 µM), for inactives: top-dose activity change, negative = inhibition, usual class: inhibitors | actives 0.35% (n = 390,000); note: % is set by controls: 0 for no effect and ±100 for the full control effect; nearly all actives have a fitted effect of over 65% in size
Target sequence (P39748 whole entry, looked up): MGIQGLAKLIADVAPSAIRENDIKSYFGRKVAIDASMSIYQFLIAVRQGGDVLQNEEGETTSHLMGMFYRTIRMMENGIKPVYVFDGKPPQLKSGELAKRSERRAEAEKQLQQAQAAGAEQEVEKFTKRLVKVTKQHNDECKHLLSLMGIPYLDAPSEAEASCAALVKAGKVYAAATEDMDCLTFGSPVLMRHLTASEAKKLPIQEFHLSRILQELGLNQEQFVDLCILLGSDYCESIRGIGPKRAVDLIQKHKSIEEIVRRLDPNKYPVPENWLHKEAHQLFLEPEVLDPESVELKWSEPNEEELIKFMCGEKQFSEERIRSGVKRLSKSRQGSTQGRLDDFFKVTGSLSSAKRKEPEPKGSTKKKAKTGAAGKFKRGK
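Recombinant FEN1 (10 nM) was preincubated with pin-transferred compounds for 15 min at room temperature, then flap DNA substrate (50 nM final) was added. Plates were read at 0 and 15 min, and normalized concentration–response data were fitted to a four-parameter Hill equation.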
Pol eta inh – inhibitors of human DNA polymerase eta. Q9Y253. Potency, µM (series often up to 114 µM), for the others: at the highest dose activity change, negative = inhibition, actives largely listed as inhibitors. AID 588591. actives 1.2% (n = 390,000). recombinant Pol eta, fluorescent DNA replication assay; note: % is set by controls: 0 for no effect and ±100 for the full control effect
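Pol eta at 10 nM preincubated with compounds 15 min at room temperature; reaction started with fluorescent substrate (50 nM final) and read kinetically at 0 and 10 min.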
Pol beta inh – DNA polymerase beta (human) inhibition; P06746; Pol beta primer extension/strand displacement, fluorescence kinetic; Potency, µM (series often up to 114 µM), for the others: top-dose activity change, negative = inhibition, most hits filed as inhibitors; actives 1.3% (n = 340,000); note: % is set by controls: 0 for no effect and ±100 for the full control effect
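Preincubation: enzyme (10 nM) with compound, 15 min, RT. Reaction: substrate added to 50 nM final. Reads: 0 and 10 min. Analysis: normalized, Hill fit.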
Pol iota inh – inhibitors of human DNA polymerase iota; Q9UNA4; AID 588590; Potency, µM (doses to about 115 µM), inactives show at the highest dose activity, negative = inhibition, most hits filed as inhibitors; Pol iota fluorescent replication assay, 10 min; actives 1% (n = 390,000)
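Pol iota at 10 nM preincubated 15 min with compounds at room temperature; reaction started with fluorescent substrate, 50 nM final. Fluorescence read kinetically at 0 and 10 min; buffer-only wells as negative control.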
Tb PGK inh – inhibitors of T. brucei phosphoglycerate kinase. Potency, µM (highest dose often 57.5 µM), for inactives: top-dose activity change, negative = inhibition, usual class: inhibitors. actives 0.043% (n = 380,000). PGK/GAPDH coupled, Kinase-Glo luminescence, 60 min. AID 602233; note: % is set by controls: 0 for no effect and ±100 for the full control effect; nearly all actives have a fitted effect of over 60% in size
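Recombinant glycosomal PGK reaction used 1,3-bisphosphoglycerate generated in-well by GAPDH (100nM final) in 100mM TEA pH 7.6, 5mM MgCl2, 0.01% Tween-20. After 60 minutes at room temperature, ATP was read by Kinase-Glo Plus luminescence end-point.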
Numbers without * were called inactive; [ ] = dose if it differs, or a comment. The list is not random: actives were taken first. Their share in the collection is about 2.4%. Calls come from the whole dose curve; as a rule, active = well fitted curve in the direction sought with a large enough effect; inconclusive = small, poorly fitted or top-dose-only effect, or another doubt; inactive = no such curve, though single readings can be large; an effect the other way counts as inactive or inconclusive. Potency is the fitted concentration of half-maximal effect.

How did COc1ccc(NC(=O)CSc2nc(-c3ccccc3)nc3cc(=O)[nH]n23)cc1 do in these assays?
Pol kappa inh: inconclusive; FEN1 inhibitor: -3.0%; Pol eta inh: -14.7%; Pol beta inh: 25.1µM*; Pol iota inh: inconclusive; Tb PGK inh: inconclusive

How did COc1cc(-c2cccs2)cc(=O)c2c(C)oc(C)c12 do in these assays?
Pol kappa inh: -17.5%; FEN1 inhibitor: -30.6%; Pol eta inh: -9.5%; Pol beta inh: 14.1µM*; Pol iota inh: inconclusive; Tb PGK inh: -6.9%

How did O=C(Nc1ccc2c(c1)OCO2)c1cc2nc(C3CC3)cc(C(F)(F)F)n2n1 do in these assays?
Pol kappa inh: -18.1%; FEN1 inhibitor: 8.0%; Pol eta inh: inconclusive; Pol beta inh: 39.8µM*; Pol iota inh: inconclusive; Tb PGK inh: -0.1%

How did COc1ccc(Nc2c3c(nc4ccc(NC(=O)/C=C/c5cc(OC)c(OC)c(OC)c5)cc24)CCCC3)cc1OC do in these assays?
Pol kappa inh: inconclusive; FEN1 inhibitor: -25.1%; Pol eta inh: 3.0%; Pol beta inh: 22.6%; Pol iota inh: inconclusive; Tb PGK inh: -2.4%

Results for COc1ccccc1-n1c(SCc2cc(=O)oc3cc(O)ccc23)nc2ccccc2c1=O ?
Pol kappa inh: -44.8%; FEN1 inhibitor: -13.0%; Pol eta inh: 31.6µM*; Pol beta inh: inconclusive; Pol iota inh: inconclusive; Tb PGK inh: -8.2%

What do the screens show for `CC(=O)Nc1ccc(S(=O)(=O)N/N=C/c2ccc(C)o2)cc1`?
Pol kappa inh: -14.4%; FEN1 inhibitor: 18.6%; Pol eta inh: inconclusive; Pol beta inh: inconclusive; Pol iota inh: 25.1µM*; Tb PGK inh: -19.7%

How did Cc1ccc(C(=O)CSc2nnc(-c3ccccc3)n2-c2ccccc2)cc1 do in these assays?
Pol kappa inh: 8.1%; FEN1 inhibitor: 21.8%; Pol eta inh: -6.8%; Pol beta inh: 2.7%; Pol iota inh: 26.6%; Tb PGK inh: -6.0%

Results for O=c1c2ccccc2ncn1-c1ccc(Br)cc1[N+](=O)[O-] ?
Pol kappa inh: 0.1%; FEN1 inhibitor: 0.8%; Pol eta inh: -21.2%; Pol beta inh: -4.9%; Pol iota inh: 26.1%; Tb PGK inh: -3.0%

How did O=C(Nc1cccc([N+](=O)[O-])c1)c1cnccn1 do in these assays?
Pol kappa inh: inconclusive; FEN1 inhibitor: 0.7%; Pol eta inh: 11.2µM*; Pol beta inh: 39.8µM*; Pol iota inh: -47.3%; Tb PGK inh: -9.8%

What do the screens show for `N#C/C(=C\c1ccc(-c2ccc([N+](=O)[O-])cc2)o1)C(=O)Nc1nc(-c2cccs2)cs1`?
Pol kappa inh: inconclusive; FEN1 inhibitor: -14.0%; Pol eta inh: 31.6µM*; Pol beta inh: inconclusive; Pol iota inh: 14.1µM*; Tb PGK inh: -14.4%

What do the screens show for `COc1ccc(NC(=O)CSc2nc(-c3ccco3)cc(C(F)(F)F)n2)cc1Cl`?
Pol kappa inh: -17.2%; FEN1 inhibitor: -18.2%; Pol eta inh: 2.4%; Pol beta inh: 28.6%; Pol iota inh: 4.7%; Tb PGK inh: -3.4%

What do the screens show for `COc1ccc(CNC(=O)Cn2c(=O)cc(-c3ccccc3)c3c(C)nn(C)c32)cc1`?
Pol kappa inh: inconclusive; FEN1 inhibitor: -15.4%; Pol eta inh: -15.1%; Pol beta inh: 27.6%; Pol iota inh: -3.3%; Tb PGK inh: -4.6%

What do the screens show for `N[C@H](C(=O)O)c1ccc(O)c(C(=O)O)c1`?
Pol kappa inh: 3.7%[19.4 µM]

What do the screens show for `COc1ccc(C(=O)N(Cc2ccccc2)Cc2ccc(OC)c(COc3ccc(NC(C)=O)cc3)c2)cc1`?
Pol kappa inh: -7.2%; FEN1 inhibitor: -21.5%; Pol iota inh: inconclusive

How did COc1ccc(-c2cc3nc4n(c(=O)c3s2)CCC4)cc1 do in these assays?
Pol kappa inh: -1.2%; FEN1 inhibitor: -0.6%; Pol eta inh: -4.3%; Pol beta inh: -16.3%; Pol iota inh: -4.6%[58.9 µM]; Tb PGK inh: -6.7%

How did COc1ccc(C(=O)Nc2nc3c(s2)CCc2cc(OC)ccc2-3)cc1 do in these assays?
Pol kappa inh: -5.4%; FEN1 inhibitor: -12.0%; Pol beta inh: -25.0%; Pol iota inh: 29.1%

How did O=C(c1ccc2c(Cl)c3c(nc2c1)CCCC3)N1CCN(c2ccccc2F)CC1 do in these assays?
Pol kappa inh: -2.7%; FEN1 inhibitor: 16.0%; Pol eta inh: -19.7%; Pol beta inh: 1.8%; Pol iota inh: 16.6%; Tb PGK inh: -0.6%

What do the screens show for `CCn1c2ccccc2c2cc(NC(=O)CSc3nnc(-c4cccc(OC)c4)n3N)ccc21`?
Pol kappa inh: -13.3%; FEN1 inhibitor: -15.2%; Pol eta inh: -12.2%; Pol beta inh: inconclusive; Pol iota inh: inconclusive; Tb PGK inh: 1.5%

What do the screens show for `O=C(CSc1nc2nn(-c3ccccc3)c(=O)c-2c2n1CCCCC2)c1ccc(O)c(O)c1`?
Pol kappa inh: 3.98µM*; FEN1 inhibitor: inconclusive; Pol eta inh: 1.78µM*; Pol iota inh: 2µM*; Tb PGK inh: inconclusive

What do the screens show for `COc1ccc(C(=O)C[n+]2cccc3cc(Cl)ccc32)cc1`?
Pol kappa inh: inconclusive; FEN1 inhibitor: -5.0%; Pol iota inh: inconclusive

How did CC(=O)c1ccc(NC(=O)CSc2ccc(-c3sc(C)nc3C)nn2)cc1 do in these assays?
Pol kappa inh: -17.9%; FEN1 inhibitor: -7.3%; Pol eta inh: -7.1%; Pol beta inh: 20µM*; Pol iota inh: inconclusive; Tb PGK inh: -1.6%

Results for Cc1cc(C)nc(NC(=O)/C=C/c2ccccc2Cl)n1 ?
Pol kappa inh: -1.8%; FEN1 inhibitor: 3.1%; Pol eta inh: -16.9%; Pol beta inh: 0.8%; Pol iota inh: 22.7%; Tb PGK inh: 3.6%

What do the screens show for `Cc1ccc(N2CC(C(=O)Nc3ccc(S(=O)(=O)Nc4nccs4)cc3)CC2=O)cc1C` (stereo unspecified)?
Pol kappa inh: -16.9%; FEN1 inhibitor: 0.6%; Pol eta inh: -5.1%; Pol beta inh: 22.9%; Pol iota inh: 22.4%; Tb PGK inh: 2.1%

How did CC(C)CCNC(=O)CN(Cc1ccco1)C(=O)c1snc(C(N)=O)c1N do in these assays?
Pol kappa inh: -0.6%; FEN1 inhibitor: -3.6%; Pol eta inh: 8.2%; Pol beta inh: 37.5%; Pol iota inh: 63.4%; Tb PGK inh: 3.5%

How did O=C(CSc1ccc2nnc(-c3cccc(F)c3)n2n1)NCc1ccco1 do in these assays?
Pol kappa inh: -39.0%; FEN1 inhibitor: -9.0%; Pol eta inh: -0.1%; Pol beta inh: 79.4µM*; Pol iota inh: inconclusive; Tb PGK inh: -2.7%

How did O=C(O)CCc1ccc(-c2cccs2)n1-c1ccc(C(=O)O)cc1 do in these assays?
Pol kappa inh: inconclusive; FEN1 inhibitor: -13.5%; Pol eta inh: 31.6µM*; Pol beta inh: inconclusive; Pol iota inh: inconclusive; Tb PGK inh: 0.9%

How did CC(C)(C)C1CCc2c(sc3nnn(CCOc4ccccc4)c(=O)c23)C1 (stereo unspecified) do in these assays?
Pol kappa inh: -10.1%; FEN1 inhibitor: 8.1%; Pol beta inh: 25.1µM*; Pol iota inh: -9.5%

Screening data from PubChem BioAssay.
